# Compound activity (PubChem BioAssay)
# Shown is part of a subset that was picked to be rich in hits.
# AMA1-RON2 inh: qHTS for Inhibitors of AMA1-RON; Towards Development of Antimalarial Drug Lead: Primary Screen | Plasmodium falciparum AMA1 (3D7) - RON2 peptide interaction | AlphaScreen AMA1-biotinylated RON2 peptide binding | Potency, µM (titrated, usually from 58.2 µM), most hits filed as inhibitors | 360,000 tested, 0.2% active | AID 720542, 2013; note: nearly all actives have a fitted effect of over 45% in size
#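 AMA1 (3D7) with his tag at 25 nM final met compounds first, then biotinylated RON2 peptide at 25 nM; detection used donor plus acceptor beads, 10 µg/mL apiece, read by AlphaScreen after 30 min at room temperature.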
# Shiga inhibitor: A qHTS for Small Molecule Inhibitors of Shiga Toxin; 290,000 tested, 9.2% active; inhibition, % at 38.7 µM; Vero cells, Shiga toxin protein synthesis inhibition reporter; AID 2315, 2010; in the data active = inhibition mostly above about 28%, no sharp cut-off; inactive = mostly below about 43%
# AmpC inh detg: qHTS Inhibitors of AmpC Beta-Lactamase (assay with detergent) | P00811 | 370,000 tested, 0.041% active | AmpC hydrolysis of nitrocefin, absorbance 480 nm, 0.01% Triton | Potency, µM (top dose mostly 114 µM), hits mostly inhibitors; note: nearly all actives have a fitted effect of over 25% in size
# Target sequence (P00811 whole entry, looked up): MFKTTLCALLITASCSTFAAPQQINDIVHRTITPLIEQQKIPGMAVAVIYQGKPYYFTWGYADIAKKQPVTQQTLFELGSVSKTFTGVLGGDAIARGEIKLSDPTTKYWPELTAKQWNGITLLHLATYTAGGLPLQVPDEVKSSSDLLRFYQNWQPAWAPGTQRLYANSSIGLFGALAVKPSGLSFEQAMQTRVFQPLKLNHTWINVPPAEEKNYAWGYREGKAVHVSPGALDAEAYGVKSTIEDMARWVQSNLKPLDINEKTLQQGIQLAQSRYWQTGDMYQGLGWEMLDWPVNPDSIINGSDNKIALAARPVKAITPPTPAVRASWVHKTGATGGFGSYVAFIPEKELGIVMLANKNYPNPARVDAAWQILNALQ
#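 20 mM phosphate pH 7.0 + 0.01% (detergent screen) or 0.0001% Triton X-100; 5.3 nM AmpC reagent; cpd preinc 15 min RT; nitrocefin (800 uM stock) to start; A480 q20 s × 4 min; Activity was normalised to no-enzyme and no-compound control wells.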
# AmpC inh no detg: qHTS Inhibitors of AmpC Beta-Lactamase (assay without detergent); AID 485341, 2010; AmpC nitrocefin hydrolysis, absorbance 480 nm, 0.0001% Triton; 330,000 tested, 0.52% active; Potency, µM (doses to about 57.1 µM), usual class: inhibitors; note: nearly all actives have a fitted effect of over 20% in size
#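 AmpC (5.3 nM in the dispensed reagent) in 20 mM phosphate pH 7.0 with 0.01% (detergent screen) or 0.0001% Triton X-100 was preincubated with compounds for 15 min at room temperature. Nitrocefin was then added from an 800 uM solution, and hydrolysis was followed at 480 nm.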
# CHX counter: Cycloheximide Counterscreen for Small Molecule Inhibitors of Shiga Toxin; cell reporter, cycloheximide protein synthesis inhibition counterscreen; 300,000 tested, 12% active; max response, %; in the data active = max response mostly above about 13%, no sharp cut-off; inactive = mostly below about 14%; note: read at 38.3 µM for the half of the compounds with a filed dose
# SARS PLpro yeast: qHTS of Yeast-based Assay for SARS-CoV PLP. Potency, µM (top dose mostly 32.9 µM), actives largely listed as activators. 330,000 tested, 0.19% active. S. cerevisiae expressing SARS-CoV PLpro, growth rescue; calls by dose curve; note: nearly all actives have a fitted effect of over 55% in size
# A number is an active result; n = inactive; u = inconclusive; x = not tested or not shown; [ ] = another dose, or the depositor's remark. Unless noted, calls come from the whole dose curve; as a rule, active = well fitted curve in the direction sought with a large enough effect; inconclusive = small, poorly fitted or top-dose-only effect, or another doubt; inactive = no such curve, though single readings can be large; an effect the other way counts as inactive or inconclusive.
SMILES,AMA1-RON2 inh,Shiga inhibitor,AmpC inh detg,AmpC inh no detg,CHX counter,SARS PLpro yeast
CCOc1cccc(C(=O)NC(=S)Nc2ccc3c(c2)OCCO3)c1,n,113,n,n,61,n
CCC(C)Sc1nc2ccccc2c(=O)[nH]1 (centres undefined),n,n,u,n,n,n
CCOC(=O)c1ccc(NCc2cccnc2)cc1,n,n,n,n,15.5,n
Cc1nnc(SCC(=O)c2ccc(Br)cc2)s1,n,n,n,n,19,n
C/C(CC1(O)C(=O)N(Cc2ccccc2)c2ccccc21)=N\O (centres undefined),n,n,n,x,n,x
Cc1ccc(C(=O)N/N=C\c2cccc(OC(=O)c3cccc(F)c3)c2)cn1,n,43.4,n,n,19.9,n
O=C(Cn1c(=O)oc2cc(S(=O)(=O)N3CCCCCC3)ccc21)Nc1ccc(F)cc1F,x,x,n,x,x,x
CSc1nc(N)nc(SCC(=O)OC(C)C)c1C#N,n,n,u,n,n,n
COc1ccc(Nc2nc(N)c([N+](=O)[O-])c(N3CCN(C)CC3)n2)cc1,n,n,n,n,n,n
O=C(NCCN1CCOCC1)c1cc(-c2ccco2)on1,n,31,n,n,n,n
COc1ccc(CCNC(=O)C2CCN(Cc3nc(-c4ccccc4C)oc3C)CC2)cc1OC,n,n,n,n,n,n
O=C(O)c1ccc(N=NNc2cccc([N+](=O)[O-])c2)cc1,n,108,n,n,42,n
CCCN(CCC)CCCNC(=O)c1nn(-c2cccc(OC)c2)c(=O)c2ccccc12,n,n,n,n,n,n
CCSc1nnc(NC(=O)c2nc(-c3ccccc3)n(-c3ccccc3)n2)s1,n,n,n,n,n,n
Cc1ccc(O)c(C2=NOC(O)(C(F)(F)F)C2)c1 (centres undefined),n,n,n,n,n,n
Cn1c(SCC(=O)c2ccc(F)cc2)nnc1-c1cccnc1,n,n,u,n,n,n
Cc1ccccc1-c1nc2sc(C)c(C)c2c(=O)o1,n,x,n,n,17,n
Cc1ccc(C(=O)N/C(=C/c2ccco2)C(=O)Nc2cccc(C(=O)O)c2)cc1,n,n,n,n,21.8,n
COc1ccc(/C=C/c2cc(C(F)(F)F)on2)cc1,n,64,n,n,40,n
CC(C)C(=O)Nc1ccc(-c2nnc(-c3ccccc3)o2)cc1,n,118.9,n,n,72.2,n
Cc1ccccc1OCCOc1ccccc1C=C(C#N)C#N,x,36,n,n,28,n
O=C(/C=C/c1cn(-c2ccccc2)nc1-c1ccccc1)Nc1ccc(C(=O)O)cc1,n,63,n,n,n,n
COc1ccc(/C=N/NC(=O)c2ccc(Br)o2)cc1Cn1cc([N+](=O)[O-])cn1,n,77,n,n,39,n
C/C=C/c1ccc(OCCn2nnc3ccccc32)c(OC)c1,n,n,n,n,35,n
O=C(NCC(=O)N1CCCC1)c1cccs1,n,26,n,n,17,n
COc1ccc(CC(=O)NCc2nnc(SCC(=O)c3ccc(OC)cc3)n2C)cc1,n,n,n,n,n,n
Cc1ccc(S(=O)(=O)N2CCCC2)cc1C(=O)NC1CCCCC1,n,n,n,n,n,n
COc1ccc([C@H]2[C@H]3C=CC[C@@H](C)[C@@H]3C(=O)N2Cc2ccccc2)cc1Cl,n,n,n,n,n,n
Cc1ccc2c(c1)N=C(c1ccccc1)CC(C(Cl)Cl)=N2,n,84,n,n,37,n
O=C(/C=C/c1cn(-c2ccccc2)nc1-c1cccnc1)N1CCCC1,n,n,n,n[11.4 µM],n,n
